Source: PubChem
FAS TE block – blocks the thioesterase domain of human fatty acid synthase; P49327; recombinant FAS-TE, OMFH fluorogenic substrate, fluorescence endpoint; inhibition, % at 15 µM; actives 0.67% (n = 360,000); AID 602261;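 active = compounds whose normalised, plate-corrected inhibition of enzyme fluorescence in the single-dose primary screen is 50% or more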;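 also: 0% = DMSO with enzyme and 100% = substrate without enzyme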
beta cell repl – induces beta-cell replication in MIN6 cells. actives 0.29% (n = 330,000). proliferation, % at 10 µM. MIN6 cells proliferation, ATPlite luminescence, 48 h; cells starved in 0.2% serum; 100% = growth in 10% serum. AID 2380;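 active = compounds whose signal lies at least 3.5 SD above the mean of all wells on their plate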;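 also: 0% = DMSO-treated cells in low-serum medium and 100% = 10% serum control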
MPTP block – permeability transition pore inhibition; isolated mouse mitochondria, Ca2+ swelling absorbance, 30 min; actives 1.4% (n = 360,000); inhibition, % at 10 µM;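 active = inhibition of 50% or more, scaled per plate between neutral and stimulator controls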;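 also: 0% = DMSO wells given calcium and 100% = 1 mM EGTA wells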
NR3A LBD binder – modulates the human NR3A ligand-binding domain. NR3A LBD differential scanning fluorimetry, Tm shift; 0% = protein alone, 100% = glycine-bound protein. Tm shift relative to glycine control, % at 25 µM. actives 2.5% (n = 340,000);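 active = melting temperature shift of at least 10% of the positive control shift, at one fixed dose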
pCIP destab – compounds decreasing mouse p/CIP protein stability; decrease of EGFP signal, % at 10 µM; F442A p/CIP-EGFP cells, EGFP fluorescence, 16 h; actives 0.01% (n = 290,000); AID 1984; Q05BA5;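 active = EGFP signal decrease of at least 30% at 10 µM or well 3 SD below plate mean, unless failing retest; inactive = the rest, including hits failing retest or dose response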
Target sequence (Q05BA5 1-1403): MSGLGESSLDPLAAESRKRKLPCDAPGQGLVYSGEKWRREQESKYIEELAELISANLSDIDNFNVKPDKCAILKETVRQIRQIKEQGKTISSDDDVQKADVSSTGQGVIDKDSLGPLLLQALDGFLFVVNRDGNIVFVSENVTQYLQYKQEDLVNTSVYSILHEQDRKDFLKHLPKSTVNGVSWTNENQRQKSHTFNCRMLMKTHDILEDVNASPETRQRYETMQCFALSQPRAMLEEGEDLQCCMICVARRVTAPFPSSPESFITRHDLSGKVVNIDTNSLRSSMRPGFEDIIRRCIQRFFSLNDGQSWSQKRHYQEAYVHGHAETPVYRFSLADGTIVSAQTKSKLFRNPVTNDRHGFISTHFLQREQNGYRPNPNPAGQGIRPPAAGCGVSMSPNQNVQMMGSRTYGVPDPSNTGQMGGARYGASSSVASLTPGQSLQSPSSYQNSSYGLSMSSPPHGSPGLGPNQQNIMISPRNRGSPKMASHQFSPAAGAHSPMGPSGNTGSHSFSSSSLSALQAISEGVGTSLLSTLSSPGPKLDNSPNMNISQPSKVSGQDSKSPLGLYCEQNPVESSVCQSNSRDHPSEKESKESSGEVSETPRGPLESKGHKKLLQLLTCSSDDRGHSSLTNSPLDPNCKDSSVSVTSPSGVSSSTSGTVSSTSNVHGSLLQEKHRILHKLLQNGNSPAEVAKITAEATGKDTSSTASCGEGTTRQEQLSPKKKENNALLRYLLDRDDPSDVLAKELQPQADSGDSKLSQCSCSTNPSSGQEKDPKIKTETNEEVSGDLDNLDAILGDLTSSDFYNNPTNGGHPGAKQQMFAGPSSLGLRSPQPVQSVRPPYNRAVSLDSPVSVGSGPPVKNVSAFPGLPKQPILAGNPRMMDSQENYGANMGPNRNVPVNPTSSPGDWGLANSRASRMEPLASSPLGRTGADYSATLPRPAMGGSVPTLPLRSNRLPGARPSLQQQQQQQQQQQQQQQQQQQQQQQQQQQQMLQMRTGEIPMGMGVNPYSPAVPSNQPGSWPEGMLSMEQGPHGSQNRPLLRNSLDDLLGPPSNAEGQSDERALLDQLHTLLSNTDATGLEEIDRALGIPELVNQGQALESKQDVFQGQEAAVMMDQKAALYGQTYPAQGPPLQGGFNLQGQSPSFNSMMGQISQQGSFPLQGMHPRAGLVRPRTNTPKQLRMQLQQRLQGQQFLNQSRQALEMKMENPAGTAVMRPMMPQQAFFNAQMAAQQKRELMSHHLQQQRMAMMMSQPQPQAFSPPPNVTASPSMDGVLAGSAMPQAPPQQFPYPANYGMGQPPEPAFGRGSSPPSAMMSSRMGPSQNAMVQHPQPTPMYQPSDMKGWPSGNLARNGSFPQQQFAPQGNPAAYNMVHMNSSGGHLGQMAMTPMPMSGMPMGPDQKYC
Starred values were filed as active, the others as inactive; . = not tested or not shown. In the library only some 4.1% were active in any assay of this set; here they are far more common.

SMILES	FAS TE block	beta cell repl	MPTP block	NR3A LBD binder	pCIP destab
CC(C)[C@H](N)C(=O)N[C@H]1CCC2C3CC=C4C[C@@H](O)CC[C@]4(C)C3CC[C@@]21C (stereo partly specified)	-7	.	2	.	.
CC(C)C(=O)N1CCC2(CC1)Oc1ccc(Cl)cc1C(=O)C21CC(c2ccccc2)=NO1 (stereo unspecified)	57*	-8	0	1	-3
Cc1ccc(NC(=O)CN(C)C(=O)c2ccc(NS(=O)(=O)c3cccc([N+](=O)[O-])c3)cc2)cc1	3	-1	0	-4	.
CCCN(CC(=O)Nc1ccccc1C)C(=O)C1CCN(S(=O)(=O)c2ccc(C)c(C)c2)CC1	2	.	0	.	.
Cc1ccc(NC(=O)/C(=C\c2ccc([N+](=O)[O-])cc2)NC(=O)c2ccccc2)cc1	20	-4	4	-2	-10
Cc1nc2n(c(=O)c1CCN1CCC(c3noc4cc(F)ccc34)CC1)CCCC2	-1	-4	-2	10*	-19
O=C1NN(c2ccccc2)C(=O)/C1=C\c1ccc(-c2cc([N+](=O)[O-])ccc2O)o1	0	0	17	23*	2
CC(Oc1ccc(Cl)cc1Cl)C(=O)NNC(=O)c1ccncc1 (stereo unspecified)	-2	3	-2	7	.
Cc1cc(NC(=O)c2ccc3[nH]c(C)c(C)c3c2)ccn1	-1	-2	0	12*	-15
C=CCC1(C#N)C(=S)NC2=C(C(=O)CC(C)(C)C2)C1c1ccc(Br)cc1 (stereo unspecified)	-9	-4	2	-2	-1
COc1ccc(-c2noc(CCC(=O)NC3CCCCCC3)n2)cc1OC	-6	.	-1	.	.
COc1ccccc1NC(=O)COc1ccc(/C=N/NC(=O)CSCc2cc(C)cc(C)c2)cc1	9	-1	5	4	-5
N/C(Cc1ccc([N+](=O)[O-])cc1)=N\OC(=O)c1ccccc1Br	14	-2	1	12*	-12
CCCCCNC(=O)C1CC=CCC1C(=O)O (stereo unspecified)	-2	1	-1	12*	-10
O=C(Nc1ccccc1)c1nc[nH]c1C(=O)NCCN(CCNC(=O)c1[nH]cnc1C(=O)Nc1ccccc1)CCNC(=O)c1[nH]cnc1C(=O)Nc1ccccc1	28	-6	0	13*	.
O=C(O)c1cc(C(=O)O)cc(-c2ccc(/C=c3/sc4nc5ccccc5n4c3=O)o2)c1	.	.	.	10*	10
Cn1nc(NC(=O)C(F)(F)F)c2ncc(-c3ccccc3)nc21	-6	.	-4	.	.
Cc1cc(Br)cc(C)c1OCC(=O)NNC(=O)c1cccs1	1	-1	0	13*	-11
COc1ccccc1-c1csc(Nc2ccc(Oc3ccccc3)cc2)n1	23	.	4	.	.
CCc1ccc(/C=C2\SC(=S)N(CCCC(=O)Nc3nccs3)C2=O)cc1	-7	0	3	-9	12
COc1ccc(NC(=O)NNC(=O)COc2ccc3ccccc3c2)cc1OC	-8	-2	1	16*	-6
COCCn1c(C)cc(/C=C(\C#N)C(=O)OC(C)C(=O)Nc2ccc(NC(C)=O)cc2)c1C (stereo unspecified)	-12	4	-2	1	.
CCN(CC)S(=O)(=O)c1ccc(N2CCOCC2)c(NC(=O)c2cccc3ccccc23)c1	22	-2	1	2	-12
N#Cc1ccc(Nc2nc(-c3ccc(O)cc3O)cs2)cc1C(F)(F)F	61*	-7	24	23*	.
COc1ccc(S(=O)(=O)NNC(=O)C(=O)NNc2ccccn2)cc1	-1	-1	1	0	2
SMILES	FAS TE block	beta cell repl	MPTP block	NR3A LBD binder	pCIP destab
CCOC(=O)C1=C(C)OC(N)=C(C#N)C1c1ccsc1 (stereo unspecified)	-6	-4	-3	11*	-12
COC(=O)c1ccc(NC(=O)Nc2ccc3c(c2)nc(C)n3C)cc1	-1	3	0	25*	-16
Cc1cc(Nc2ncc(Cl)cc2Cl)n(-c2ccccc2)n1	3	5	3	11*	-12
O=C(Nc1cccc2ccccc12)N1CCOCC1	-6	-3	3	17*	-8
O=C(Cn1nnc(-c2ccccc2)c1COc1ccc2ccccc2c1)NCC1CC1	9	.	1	.	.
N/C(=N\OC(=O)c1cccc(Br)c1)c1ccccn1	-3	-7	1	-16	9
COc1ccc(/C=N/Nc2nonc2N)cc1	-5	-2	0	17*	-11
O=C(Nc1cccc(-c2csc(-c3ccccc3)n2)c1)c1cccs1	32	-4	7	24*	10
Cc1csc(NC(=O)c2cc3c(s2)-c2ccccc2OC3)n1	-5	4	3	10*	-3
c1coc(CNC2CCCCCCC2)c1	-5	3	-1	11*	5
CCOC(=O)c1c(CN2CCCCC2)n(C)c2cc(Br)c(OC)cc12	19	-3	50	0	-6
Clc1ccc(NNc2ccnc3cc(Cl)ccc23)cc1	19	-5	27	4	-1
CN1CCC(N2CCN(C3CN(C4CCCCC4)S(=O)(=O)C3)CC2)CC1 (stereo unspecified)	-11	.	-1	.	.
Fc1ccc(-c2csc3ncnc(N4CCc5ccccc5C4)c23)cc1	26	0	4	11*	-7
Cc1cc(NC(=O)CN2C(=O)NC(CC(C)C)C2=O)ccc1Br (stereo unspecified)	7	-5	0	29*	.
COc1ccc(C(=O)N/N=C/c2ccc(OC(=O)c3cccc4ccccc34)c([N+](=O)[O-])c2)cc1	10	0	1	12*	-3
O=C(COc1ccc(Cl)cc1)Nc1nc(-c2ccc(S(=O)(=O)N3CCOCC3)cc2)cs1	63*	-1	19	-3	-5
COC(=O)c1cc(Cl)c(NC(=O)/C=C/c2ccc(Cl)cc2)cc1OC	4	-1	3	0	-9
CCn1ncc(/C=N\NC(=O)c2ccc3c(c2)c(C)c(C)n3Cc2ccccc2)c1C	9	4	-1	-5	-5
O=C(Nc1ccc(S(=O)(=O)NCc2ccccc2)cc1)Nc1ccc2c(c1)OCO2	1	-1	33	36*	-13
C=CC(=O)N1c2ccccc2Sc2ccc(NC(=O)OCC)cc21	9	-6	-2	-1	.
CCn1c(O)c(N=NC(=O)CNC(=O)c2cccnc2)c2ccccc21	-4	.	-1	.	.
O=C(Cc1ccc(Cl)cc1)Nc1ccc(Br)cn1	17	-4	3	1	4
Cc1ccc(S(=O)(=O)N(C)CC(=O)O/N=C(\N)c2ccc([N+](=O)[O-])cc2)cc1	16	-2	4	21*	-4
Cc1nc(-c2ccccc2)nc2[nH]ccc(=O)c12	-2	-1	0	10*	4
SMILES	FAS TE block	beta cell repl	MPTP block	NR3A LBD binder	pCIP destab
CCOC(=O)c1cnn(CCOC(=O)c2ccc(OC)cc2)c1NC(=O)c1ccc(OC)cc1	5	1	1	16*	0
CCOC(=O)c1ccc(NC(=S)NCC(O)c2ccccc2)cc1 (stereo unspecified)	-6	0	18	10*	-1
CCCCOc1cccc(C(=O)Nc2ccc(NC(=O)c3ccco3)cc2)c1	0	-3	-6	12*	-5
CCOC(=O)c1ccc2nc(C)c(C)nc2c1	-4	0	1	1	-2
O=C(O)Cc1cn(-c2ccccc2)nc1-c1ccc(Cl)cc1	-5	-4	0	12*	12
CCOC(=O)[C@]12CCCC=C1N(Cc1ccccc1)C(=O)[C@H](CC(=O)NCc1cccc(C(F)(F)F)c1)C2	.	.	-1	.	.
